Measurements published in PubChem BioAssay AID651965 (National Center for Advancing Translational Sciences (NCATS), 2013).
The whole screen tested about 340,000 compounds, of which about 6,400 (1.9%) were called active. Entries that show only a call come without a potency. About 4% were inconclusive and are not listed. This is one part of a sample in which actives are shown more often than they occur. Calls follow the shape of the dose curve; as a rule, active = well fitted falling curve with a large enough effect; inconclusive = small, poorly fitted or top-dose-only effect; inactive = no such curve, though single readings can be large or run the other way.

What follows are molecules tested against ATP-dependent Clp protease proteolytic subunit (Bacillus subtilis (strain 168)) (UniProt P80244) (assay: qHTS Assay for Activators of ClpP). Details: purified B. subtilis ClpP, FRET peptide cleavage, 20 min; series mostly up to 57.5 µM.
Summary of the method: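 Purified B. subtilis ClpP, 10 microg/mL final in Tris/HCl pH8 with KCl, BSA, glycerol and Tween-20, cleaved an Abz/nitrotyrosine-quenched decapeptide. Fluorescence (ex 320, em 430) was read at 0 and 20 min at room temperature. Delta was normalized to 5.8 microM ADEP and DMSO/no-enzyme controls.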
Also: the source files actives as falling curves though it sought activators and does not explain the sign; nearly all actives have a fitted effect of over 65% in size.
Potency is read from the fitted curve at half-maximal effect.

Chain of ATP-dependent Clp protease proteolytic subunit (Bacillus subtilis (strain 168)) (P80244 whole entry, looked up): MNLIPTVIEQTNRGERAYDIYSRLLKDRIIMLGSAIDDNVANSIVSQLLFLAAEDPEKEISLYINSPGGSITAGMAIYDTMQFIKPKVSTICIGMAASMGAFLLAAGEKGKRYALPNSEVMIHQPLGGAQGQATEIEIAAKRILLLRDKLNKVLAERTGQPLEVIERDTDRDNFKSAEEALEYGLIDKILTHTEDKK

| SMILES | Potency |
| --- | --- |
| COc1cc(OC)cc(-c2cc3nc(C4CCN(C(=O)OC(C)(C)C)CC4)cc(=O)n3[nH]2)c1 | 25.1 µM (active) |
| COc1cccc(C(NC(C)=O)c2nc(-c3cnc4ccccc4c3)cs2)c1 (stereo not given) | inactive |
| Fc1ccc(Nc2nc(SCc3ccccc3Cl)nc3ccccc23)cc1 | 31.6 µM (active) |
| O=C(NCc1ccccn1)[C@@H]1CCCN1C(=O)[C@@H]1CCCN1C(=O)c1ccccc1 | inactive |
| O=c1cc(CN2CCCCCCC2)c2c(ccc3ccccc32)o1 | inactive |
| CSCCC(c1nnnn1Cc1ccccc1)N1CCN(C/C=C/c2ccccc2)CC1 (stereo not given) | inactive |
| Cc1ccc(Nc2nc(N3CCOCC3)nc(N3CCOCC3)n2)cc1Cl | inactive |
| COc1cc(OC)c(OC)cc1/C=C1\C=Cc2ccccc21 | inactive |
| Cc1ccc(C)c(OCCC(=O)OCC(=O)c2ccc3c(c2)NC(=O)CO3)c1 | inactive |
| Cc1cc(=O)[nH]c(SCc2ccc(Cl)cc2)n1 | inactive |
| COc1ccc(Br)c(Cn2c(C)c(C(=O)NCc3cccs3)sc2=O)c1 | inactive |
| COc1cccc(-c2cc(NC(C)=O)c3ncc(-c4cccc(C(C)=O)c4)n3c2)c1 | inactive |
| CCOC(=O)c1c(NC(=O)c2ccc(Br)o2)sc2c1CCCC2 | 31.6 µM (active) |
| O=C(c1cnn2c1NC(=C1CC1)C=C2C(F)F)N1CCc2ccccc2C1 | inactive |
| Cc1cccc2cc(C#N)c(N3CCCC3)nc12 | 28.2 µM (active) |
| Fc1ccc(CSc2nc(NCc3ccccc3)c3ccccc3n2)cc1 | inactive |
| CCNC(=O)C1CCCN(C(=O)c2ccc(OC)cc2OC)CC1 (stereo not given) | inactive |
| CN(CCC#N)c1ccc(C=O)cc1 | inactive |
| Cc1nn(-c2ccccc2)nc1C(=O)OCC(=O)N1CCCCC1C (stereo not given) | 10 µM (active) |
| CCc1ccc([C@@H]2CC(=O)[C@@H]3CN(S(=O)(=O)c4ccc(C)cc4)[C@H](c4ccc(Cl)cc4)C[C@@H]3N2S(=O)(=O)c2ccc(C)cc2)cc1 | inactive |
| COc1cc(C(O)c2nc(-c3cccc(C(=O)O)c3)cs2)ccc1F (stereo not given) | inactive |
| Cc1nn(-c2ccccc2)c(Cl)c1/C=C/C(=O)c1ccc(O)cc1 | inactive |
| CC(C)Cc1ccc(-c2cc3nc(NCc4cccc(Cl)c4)ccn3n2)cc1 | inactive |
| CCOc1ccc(CCN2C(=O)C(=O)N([C@@H](CC(C)C)CN3CCC[C@H]3CN3C(=O)C(=O)NC[C@@H]3Cc3ccccc3)C[C@@H]2CC(C)C)cc1 | inactive |
| CC(C)(C)c1cc(C(=O)NCc2cccnc2)ccn1 | inactive |
| COc1nc(NCc2ccc(Cl)cc2)nc(OC)n1 | inactive |
| O=C(Nc1ccc(NC(=O)c2cccs2)cn1)c1ccco1 | inactive |
| CN(C)CCCn1c(N)c(C#N)c2nc(C#N)c(C#N)nc21 | inactive |

| SMILES | Potency |
| --- | --- |
| Cc1nccn1-c1ccc(NC(=O)[C@H]2O[C@@H](n3cnc4c(N)ncnc43)[C@H](O)[C@@H]2O)cc1 | inactive |
| COc1ccc(-c2cn3ccc(C)cc3n2)cc1 | inactive |
| Cc1cc(NCc2ccco2)n2c(nc3ccccc32)c1C#N | 28.2 µM (active) |
| O=C(NCCCO)c1nn(-c2ccc(Cl)cc2)nc1CO | 14.1 µM (active) |
| NS(=O)(=O)c1ccc(NC(=O)CSc2nnc3c(n2)[nH]c2ccccc23)cc1 | inactive |
| COc1ccc(CC(N)c2csc(NC(=O)Cc3ccccc3)n2)cc1 (stereo not given) | inactive |
| CCc1nc2c(OCc3cccc(OC)c3)cccn2c1N(C)C(=O)C(C)C | inactive |
| Cc1ccccc1OCC(=O)Nc1ccc(S(=O)(=O)N2CCOCC2)cc1 | inactive |
| CCOc1ccc(CC(=O)NC2CCN(Cc3ccccc3)CC2)cc1 | inactive |
| COc1ccc2nc(/N=C(\N)NC(=O)Nc3ccccc3)nc(C)c2c1 | 14.1 µM (active) |
| O=C(CCCn1c(=O)[nH]c2cc(Cl)ccc2c1=O)NCCN1CCN(c2ccccc2)CC1 | inactive |
| CC(C)(C)C1CCc2c(sc3nc(SCC(N)=O)nc(N)c23)C1 (stereo not given) | inactive |
| COc1cccc(-c2nnc(SCC(=O)N3CCC(C)CC3)o2)c1 | inactive |
| CCCSc1nc(NCc2ccco2)c2c3c(sc2n1)COC(C)(CC)C3 (stereo not given) | inactive |
| Cc1cc(Br)cn2c(Cc3cccc(F)c3)c(-c3cccc(Br)c3)nc12 | inactive |
| Cn1c(NC(=O)c2ccccc2)nc2ccccc21 | inactive |
| COc1ccc(Cn2cccc(NC(=O)Nc3ccc(C#N)cc3)c2=O)cc1 | 12.6 µM (active) |
| COc1ccc(-c2cc(NC=O)c3ncc(-c4ccccc4)n3c2)cc1OC | inactive |
| CC1(c2ccccc2)CC(C)(C)N(C(=O)c2cc([N+](=O)[O-])cc([N+](=O)[O-])c2)c2ccccc21 (stereo not given) | inactive |
| CCc1oc(-c2ccc(OC)cc2)c(C(=O)OCCCCCO)c1C(C)OCCO (stereo not given) | inactive |
| O=C(Nc1ccc2nc(SCC(=O)N3CCc4ccccc43)sc2c1)c1ccccc1F | inactive |
| Cc1c(NC(=O)C(C)(C)C)cccc1-c1nc2ccccc2s1 | inactive |
| COC(=O)C[C@@H]1C=C[C@@H](NC(=O)c2ccc3c(c2)OCO3)[C@@H](CO)O1 | inactive |
| COc1ccc(C(=O)N2CCCCC2c2cc(C(=O)Nc3ccccc3)no2)cc1 (stereo not given) | inactive |
| CCC1OC(C2CC2)CC2=C1C(=O)OC(C)(C)O2 (stereo not given) | inactive |
| Cc1ccc(-c2cc(C(F)(F)F)n3ncc(C(=O)N4CCCCC4c4cccnc4)c3n2)cc1 (stereo not given) | inactive |
| CCOc1cc2[nH]c(=S)n(Cc3ccc(C(=O)NCCOC)cc3)c(=O)c2cc1OCC | inactive |
